# From the OligoGym collection
# Target: SSU72
# Assay: pooled miR-30 sensor sort-seq; sequence = guide strand
# Conditions: shRNA
# Also: reference of the scale not given here.
row,Sequence,sensor-assay potency score (higher = more potent)
1,AAGAAGATCATTGTACATCTGG,0.705
2,TCGTTCTCCATGTCTTCCGTGT,-0.416
3,ATAAACATTGGGCTTGTCGGGA,-0.564
4,TTCTGGAATCTTTCTGGCCGGG,-0.713
5,TAGAGTTCTTTGTCTTTCCTAA,-0.0441
6,AACTTTGTAATCAATATCCTGC,0.0512
7,TCATACACTCTCTCTTCGCAAG,-1.24
8,TAAACATTGGGCTTGTCGGGAG,-0.587
9,TTTCCTAAGAAGATCATTGTAC,0.179
10,TTTGAAATCATAAACATTGGGC,0.0382
11,ATGAACAACAGGAAGCTCCAGA,-0.247
12,TTGTACATCTGGTCATATGTGG,0.225

# Target: SSX3
# Assay: as above
# Conditions: shRNA
row,Sequence,sensor-assay potency score (higher = more potent)
1,TATTACGCATGAAAGATGGGAG,0.05
2,TTGAACCTGATTCCCACGGTTA,-0.528
3,TTTGGGTCCAGATATCATGTTA,-0.75
4,TTTTGTATCTTCTCTGGTATTT,-0.981
5,TTTCTCCGAGACTTTCATCTTT,-0.136
6,TTCTCCGAGACTTTCATCTTTT,-0.696
